# Test results published in the OligoGym collection.
# Molecular target: PCTP
# Experiment: pooled miR-30 sensor sort-seq; sequence = guide strand
# Details: shRNA
# Further: reference of the scale not given here.
row,Sequence,sensor-assay potency score (higher = more potent)
1,AAGTCCAGTCTTCTTGTCCAGC,-1.17
2,TAACATACTGGTCCCATTGTTT,-0.841
3,TTGAACTGTAGAAGAAGGCAGC,-0.297
4,TTCATTATAGAACACACTTTTC,-1.43
5,TAGAACACACTTTTCTTCCCAG,0.135
6,TTCTTGTTCATAGAGTTCTTTA,-0.702
7,TAGAGTTCTTTAACATACTGGT,0.218
8,TTTGCTAGCTGCCACAGCCATC,-1.46
9,TTGCACAATGGAATGATCGTGT,0.345
10,TTCTTTAACATACTGGTCCCAT,-0.412
11,TTATAGAACACACTTTTCTTCC,-0.218
12,TACATTTCTAAATATTCTGGGA,-0.38

# Molecular target: PC
# Experiment: as above
# Details: shRNA
row,Sequence,sensor-assay potency score (higher = more potent)
1,TTCTTGACCTCCTTGAACTTGG,-0.463
2,TCTCGCAGCAGGATGTCTCTGA,0.144
3,TTGATGTCTATCACCTTCCCAG,-0.547
4,TAGTACTGCAGTGAGTACTTGG,-0.46
5,TTCATCTGCTTTCTGCCGGTGC,-0.101
6,TTGTTGAGCACATTCTGCAGGA,0.211
7,TTGGTCACATGAACCTTGCGGA,0.159
8,TTGAAGACCACGTTGTCTGGGT,0.437
9,TTGACCTCCTTGAACTTGGAGC,-0.629
10,TTGAGGGAGTCAAACACACGGA,0.00371
11,TACTGCAGTGAGTACTTGGTGC,-0.271
12,TTCTCGTCGATGAACTGGGTGT,-0.428

# Molecular target: PDE12
# Experiment: as above
# Details: shRNA
row,Sequence,sensor-assay potency score (higher = more potent)
1,TTGTAGTAAATCGCTAACTAAA,-1.21
2,TAGTACATAAGCATGATTCATT,-0.285
3,TAAATCGCTAACTAAATTGAGG,-0.622
4,TTGAGGTAGAGGTAGACCCTAA,-0.795
5,TATCCTTTTAGAAGAGTCCTTT,0.141
6,TAACTTAAGTCTCTCACCCTTA,-0.0358
7,TTCACCACAAGCACTTTTCAGC,-0.0283
8,TAACTTCTTCATGACTAGGTAA,-0.476
9,TTGAAGTTTACATATAAGCTTT,-0.258
10,TGAAATTGTAGTAAATCGCTAA,0.612
11,TTCTTTGTGAAGTGGGTCGGAC,-0.551
12,AAATGTAATCTAGACATCCATG,-1.09

# Molecular target: PDE1C
# Experiment: as above
# Details: shRNA
row,Sequence,sensor-assay potency score (higher = more potent)
1,TTTTGTGCTTGCTGTATCCCAC,-0.201
2,ATTCTCTCCACAAATATCCCAG,-0.723
3,TTTGAGTAAAAATCTCACGTTG,-0.294
